Compound activity: PubChem BioAssay, Paczesny and Yang Labs, IUPUI and University of Michigan
ST2 IL33 inh = blocks human ST2 binding to IL-33 | AID 1259354 | 78,000 compounds, 2.3% hits | Q01638 | inhibition, % for hits at 17 µM | AlphaLISA ST2-Fc/biotin-IL-33 interaction, 1 h; in the data active means inhibition above about 30%
Target sequence (Q01638 whole entry, looked up): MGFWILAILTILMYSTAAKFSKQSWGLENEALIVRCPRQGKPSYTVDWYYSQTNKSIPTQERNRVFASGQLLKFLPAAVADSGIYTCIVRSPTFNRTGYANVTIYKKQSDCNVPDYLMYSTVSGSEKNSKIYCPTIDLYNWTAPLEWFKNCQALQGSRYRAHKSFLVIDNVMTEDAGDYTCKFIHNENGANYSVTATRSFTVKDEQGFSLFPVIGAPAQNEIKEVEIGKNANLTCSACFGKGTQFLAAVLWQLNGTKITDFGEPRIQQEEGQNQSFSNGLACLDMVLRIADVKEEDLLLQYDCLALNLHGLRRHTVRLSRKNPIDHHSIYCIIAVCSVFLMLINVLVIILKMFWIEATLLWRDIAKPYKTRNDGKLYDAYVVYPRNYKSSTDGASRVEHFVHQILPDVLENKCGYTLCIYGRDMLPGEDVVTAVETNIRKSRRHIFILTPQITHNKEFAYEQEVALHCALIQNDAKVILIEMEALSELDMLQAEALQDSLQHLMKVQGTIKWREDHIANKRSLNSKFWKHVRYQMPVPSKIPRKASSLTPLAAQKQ
Numbers without * were called inactive; i = inactive. This excerpt belongs to a sample that is enriched for hits.

SMILES | ST2 IL33 inh
CSc1nnc2sc3ccccc3n12 | i
c1nc(N2CCCC(Nc3ccc4c(c3)OCCO4)C2)c2cc[nH]c2n1 (stereo unspecified) | i
CC1=CC(=O)C=C(C)C1=NOC(=O)/C=C\c1ccccc1 | 35.0%*
O=C(NCc1ccc(Cl)cc1)c1ccc2c(c1)OCO2 | i
CCCN(CCC)CCNC(=O)C1c2cc(OC)c(OC)cc2C(=O)N(C)C1c1cccs1 (stereo unspecified) | i
Cc1ccc(C(=O)Nc2ccc(S(=O)(=O)Nc3ncccn3)cc2)o1 | i
Cc1nn(CCNS(=O)(=O)NCc2ccccc2)c(C)c1Cl | i
O=C1c2ccccc2C(=O)N1c1cccc(-c2csc(=Nc3ccccc3)n2CCO)c1 | 48.0%*
Cc1c(C(c2ccccc2)c2c(C)n(C)n(-c3ccccc3)c2=O)c(=O)n(-c2ccccc2)n1C | i
COc1ccc(OCc2nc3ccccc3[nH]2)cc1 | i
Cc1c(C(=O)Nc2ccc3c(c2)OCO3)sc2ncnc(N3CCOCC3)c12 | i
CN(c1ccccc1)c1ccc(/C=C/[N+](=O)[O-])cc1 | 50.0%*
NC(=O)c1ccnc(N2CCC(CO)(Cc3ccccc3C(F)(F)F)CC2)c1 | i
O=C(Nc1ccc2nn(-c3ccc(Cl)cc3)nc2c1)c1cccc(F)c1 | i
CC1CCc2c(sc(N=Cc3cccnc3)c2C#N)C1 (stereo unspecified) | 30.0%*
Cc1ccccc1Cn1nc(C)c(NC(=O)c2cc(-c3ccc4c(c3)OCO4)on2)c1C | i
CCS(=O)(=O)N1CCCC(C(=O)NCc2ccccn2)C1 (stereo unspecified) | i
COCCN[C@H]1[C@@H]2OC[C@@H](O2)[C@@H](NCc2ccc(-c3ccccc3)cc2)[C@@H]1O | 36.0%*
c1cncc(-c2nnc([C@H]3CCN(Cc4ccncc4)C3)o2)c1 | i
COc1ccc2cc3cc(C(=O)NC4CC4)sc3nc2c1 | i
Cn1c(=O)n(C)c2cc(N=Cc3cccc([N+](=O)[O-])c3)ccc21 | i
CC(C)c1ccc(OCC(=O)N2CCCCCC2)cc1 | i
COc1ccc2cc3cc(C(=O)NCCN4CCOCC4)oc3nc2c1 | i
O=C1/C(=C/C=C/c2ccco2)CC/C1=C\C=C\c1ccco1 | 96.0%*
Cc1ccc(S(=O)(=O)N2CCC(n3c(C)nc4cccnc43)CC2)cc1C | i
SMILES | ST2 IL33 inh
Cc1[nH]nc2c1C(c1c(F)cccc1F)C(C#N)=C(N)O2 (stereo unspecified) | 32.0%*
CCOC(=O)C1=C(C)Nc2nc(SCc3ccccc3)nn2C1c1ccc(F)cc1 (stereo unspecified) | i
Nc1ccc(-c2nc3ccccc3[nH]2)cc1 | i
COc1ccc(C2SCCN2S(=O)(=O)c2ccc([N+](=O)[O-])cc2)cc1OC (stereo unspecified) | i
CC(C)C[C@H]1CN(C(=O)c2ccc(-c3nnn(C)n3)cc2)CC[C@@]1(C)O | i
CCOC(=O)c1cnc2ccccc2c1Nc1ccc(Cl)cc1 | i
O=C1C2C3C=CC(C2C(=O)N1c1cccnc1)C1C(=O)N(c2cccnc2)C(=O)C31 (stereo unspecified) | i
COc1ccc2c(=O)c(Oc3ccccc3)c(C)oc2c1OC | 30.0%*
O=C(CSc1nc2c(c(=O)n1-c1ccc(Cl)cc1)SCC2)c1ccccc1 | i
Brc1ccc(C2CC(c3ccccc3)n3nnnc3N2)cc1 (stereo unspecified) | i
COc1ccc(Cl)cc1NC(=O)CCC1CCCN(C(=O)CC2=CCCCC2)C1 (stereo unspecified) | i
O=[N+]([O-])c1ccc(N2CCN(c3ccccc3)CC2)c(S(=O)(=O)N2CCCCC2)c1 | 50.0%*
COc1ccc(CNC(=O)C[C@@H]2C[C@@H](C(C)C)[C@H](CNC(=O)c3ccc(C#N)cc3)C=C2C)cc1 | i
CCOc1ccc(NC2=CC(=NS(=O)(=O)c3ccccc3)c3ccccc3C2=O)cc1 | 77.0%*
COc1cc([N+](=O)[O-])ccc1NC(=O)c1c(C)nn(-c2ccccc2)c1Cl | i
CCC(=O)Nc1cccc(NC(=O)c2cccs2)c1 | i
CN(CCC1CCOCC1)C(=O)CC1C(=O)NCCN1Cc1cccc2ccccc12 (stereo unspecified) | i
O=C(Nc1cccc([N+](=O)[O-])c1)c1ccccc1Cl | i
COc1ccc(C(=O)N2CCN(c3ccccc3OC)CC2)cc1OC | i
COc1ccc(-c2oc3ncn(Cc4ccccc4)c(=N)c3c2-c2ccc(OC)cc2)cc1 | 39.0%*
CCc1nc(C)c(C(=O)NC(C)c2cn3ccsc3n2)o1 (stereo unspecified) | i
O=c1c2c(nc(SCc3ccc(F)cc3)n1-c1ccc(F)cc1)CCS2 | i
Cc1cccc(Nc2nc(O)c(C3=c4cc(Br)ccc4=NC3=O)s2)c1C | 42.0%*
O=C(CCCOc1ccccc1)N1CCN(c2ccc([N+](=O)[O-])cc2)CC1 | i
Oc1ccc(Nc2nc(-c3ccccn3)cs2)cc1 | i
SMILES | ST2 IL33 inh
O=S(=O)(c1ccc(Cl)c(Cl)c1Cl)N1CCN(c2ccc(F)cc2)CC1 | i
CCOCCCN1CC(C(=O)NC2CCCCC2)CC1=O (stereo unspecified) | i
O=c1/c(=C\c2ccc(-c3ccccc3[N+](=O)[O-])o2)sc2nc3ccccc3n12 | i
COCC1(C(=O)NCc2cccnc2Oc2ccc(F)c(F)c2)CC1 | i
O=C(NCC1CCC2(CCN(Cc3cccnc3)CC2)O1)c1ccc(-c2ccc(F)cc2)cc1 (stereo unspecified) | i
CCOc1ccc(C(=O)Nc2cccc(NC(=O)C(C)C)c2)cc1[N+](=O)[O-] | i
CC/C=C(\C)CN1CCC(CNC(=O)c2occc2C)C1 (stereo unspecified) | i
CC1(C)CC(=O)C2=C(C1)NC1=C(C(=O)CC(C)(C)C1)C2c1ccccc1 | i
Cc1ccc(S(=O)(=O)Nc2ccccn2)cc1C | i
CC1=C(C(=O)OC2CCCCC2)C(c2ccc(C)cc2)n2ncnc2N1 (stereo unspecified) | i
Cc1ccc(CNC(=O)CSc2cc(=O)n(C)c3ccccc23)o1 | i
CC[C@@H]1C[C@H](NC(=O)c2ccccc2)C[C@H](CCc2ccccc2)O1 | i
CCCn1cnc2sc(C(=O)Oc3ccc(C(=O)OCC)cc3)c(C)c2c1=O | i
O=C(NC[C@H]1O[C@@H](CO)[C@@H](O)[C@H]1N1CCN(c2ccc(F)cc2)CC1)c1cccc(F)c1 | i
O=C(c1cn2cc(Cl)ccc2n1)N1CC[C@@H](c2ccc(F)cc2)[C@H](O)C1 | i
COc1ccc(OC)c(N/C=C(\C#N)c2nc(-c3cc4ccccc4oc3=O)cs2)c1 | 37.0%*
O=C(c1ccc([N+](=O)[O-])cc1)N1CCSC1c1cccc(Cl)c1 (stereo unspecified) | i
CCCc1nc2nc[nH]n2c(=O)c1NC(=O)Nc1ccc(F)c(Cl)c1 | i
CCN(CC)S(=O)(=O)c1ccc2oc(C(=O)NC3CCCC3)c(C)c2c1 | i
COc1ccc(C=C2c3cc([N+](=O)[O-])cc([N+](=O)[O-])c3-c3c2cc([N+](=O)[O-])cc3[N+](=O)[O-])cc1 | 51.0%*
Cc1ccc2[nH]c3c(c2c1)CCCC3=O | i
CC(C)C1CN(C(=O)c2ccc[nH]2)CCC(=O)N1CC1CC1 (stereo unspecified) | i
Cc1ccc(C)c(N2CCN(Cc3ccc(-c4ccccc4[N+](=O)[O-])o3)CC2)c1 | 38.0%*
CC(C)NC(=O)NCC1CCN(Cc2ccc3ccccc3n2)C1 (stereo unspecified) | i
Cc1oc(C(C)C)cc1C(=O)N1CCC(Cn2cc(CO)nn2)CC1 | i
O=[N+]([O-])c1ccc(N2CCN(S(=O)(=O)c3ccccc3)CC2)cc1NCC1CCCO1 (stereo unspecified) | i
CCOC(=O)c1c(NC(=O)COc2cccc(Cl)c2)sc2c1CCC(C)C2 (stereo unspecified) | i
Cc1ccc(S(=O)(=O)N2C/C(=C\c3ccccc3)c3c2cc([N+](=O)[O-])cc3[N+](=O)[O-])cc1 | 35.0%*
CN1CC2(CCCN(Cc3nc4ccccc4s3)CC2)OC1=O (stereo unspecified) | i
